Structures are written as SMILES.

One assay has as its system Chordin-like protein 2 (CHRDL2). Nature of the assay: CHRDL2 small-molecule binders, primary screen, biochemical, small-molecule microarray, 635 nm fluorescence (AID 1126).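 Further: printed compound slides probed with Chrdl2 protein at 4 µg/mL for 1 h at 4 C; score merges 667 nm emission intensity with signal to noise over three replicate slides.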 Conditions: small-molecule microarray binding, fluorescence 635 nm; higher = more signal.
As for `C[C@H]1C2[C@H](Cc3ccccc3)NC(=O)[C@]23C(=O)NCC(=O)N2CCC[C@H]2C(=O)NC/C=C\C/C=C/C3[C@@H]2O[C@]12C` (stereo partly specified), the composite z-score was 0.486. In turn, `COC(=O)C1=CC(CCCO)=CC(C2CC2)N(Cc2cccc(OC(F)(F)F)c2)C=C1C(=O)OC` (stereo unspecified) yielded a composite z-score of -0.745. The same measure, in the same setting: for `CCCCC(O)C1C=CC2C(=O)NC(=O)C2N1Nc1ccccn1` (stereo unspecified) the value was -0.0858; for `CCCCC(=C=CC[C@H](O)c1ccc(OCCO)cc1)C[C@H](O)c1ccccn1`, 0.0162. On the same count and under the same terms, for `CC(C)CNC(=O)[C@@H]1c2ccccc2C(=O)N(CC23CC4CC(CC(C4)C2)C3)[C@H]1c1ccc(CO)cc1` the value was -0.284. The same measure, in the same setting: as for `CCN(CC)c1ccc(N2CC=CC34O[C@@H]5C=CCOC(=O)[C@@H]5[C@H]3C(=O)N(CCCO)[C@@H]4C2=O)cc1` (stereo partly specified), the figure is -0.773.

The next assay deals with Concanavalin-A (Canavalia ensiformis) (UniProt P02866). Put plainly: ConA small-molecule binders, primary screen, artefact control for SMM control protein annotation, biochemical, small-molecule microarray, Alexa647 label, 635 nm (AID 1127).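 Further: z combines 667 nm emission intensity with signal-to-noise across three replicate slides.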 Conditions: ConA-A647 binding fluorescence, higher = more signal.
Sequence of Concanavalin-A (Canavalia ensiformis) (P02866 whole entry, looked up): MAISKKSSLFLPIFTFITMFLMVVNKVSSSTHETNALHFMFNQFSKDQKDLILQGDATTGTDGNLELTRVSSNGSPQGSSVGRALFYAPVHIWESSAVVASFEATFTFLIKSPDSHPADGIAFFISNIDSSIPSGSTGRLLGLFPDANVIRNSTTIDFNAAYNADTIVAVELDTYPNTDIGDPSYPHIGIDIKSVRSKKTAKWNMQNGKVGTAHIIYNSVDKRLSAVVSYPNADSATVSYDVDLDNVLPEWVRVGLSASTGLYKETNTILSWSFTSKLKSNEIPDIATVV
`C=CCNC(=O)[C@H]1[C@@H]2C(=O)O[C@@H](c3ccccc3)[C@@H](c3ccccc3)N2[C@@H](c2ccc(O)cc2)[C@]12C(=O)Nc1ccc(C#CC3=CCCCC3)cc12`: the composite z-score is 1.12. Still for that read-out and setting: as for `COC(=O)[C@@]1(Cc2ccccc2)[C@H]2c3cc(C(=O)N4CCCC4)n(Cc4ccc(C(F)(F)F)nc4)c3C[C@H]2CN1C(=O)c1ccccc1`, the figure is 1.16; as for `O=C1OCCC/C=C\[C@H]2OC34C=CCN(Cc5ccccc5)C(=O)[C@H]3N(CCCCCO)C(=O)[C@@H]4C12` (stereo partly specified), -1.64; as for `CN(C)CCCNC(=O)[C@@]1(Cc2ccccc2I)c2ccccc2C(=O)N(Cc2ccccc2)[C@H]1c1ccc(CO)cc1`, 1.09. Same read-out and setting: as for `COC(=O)c1c(CC[C@@H](CO)NC(=O)N[C@@H](Cc2ccccc2)Cn2cc(-c3cncn3C)nn2)oc(C(C)=O)c1C(=O)OC`, the figure is 1.07; as for `CC(c1ccccc1)C(O)C1C=CC2C(=O)N(c3ccccc3)C(=O)C2N1Nc1ccc(C#N)cc1` (stereo unspecified), 1.15. Still for that read-out and setting: as for `CC(=O)c1ccc(C(O)C2C=CC3C(=O)N(C)C(=O)C3N2NC(=O)OC(C)(C)C)cc1` (stereo unspecified), the figure is 1.17.

The compound `C=CCC(OC(C)=O)[C@@H]1[C@@H](N(Cc2ccc(-c3ccccc3)cc2)C(=O)c2cccc3ccccc23)c2cc(OCCCO)ccc2N1C(=O)c1ccc2ccccc2c1` (stereo partly specified) showed a composite z-score of -0.31.

Turning to `COC(=O)[C@@H]1N=C(c2ccc(OCCCO)cc2)O[C@@H]1c1ccccc1CN=[N+]=[N-]`, the composite z-score stood at 0.116. On the same count and under the same terms, for `CCOC(=O)C1=CC[C@@H](c2ccccc2)N(S(=O)(=O)c2ccc(C)cc2)[C@H]1C#N` the value was 1.15. Still for that read-out and setting: for `CC#CCO[Si](C#CCCCCCC)(C(C)C)C(C)C` the value was -2.41.

As for `C=CCC(OC(C)=O)[C@@H]1[C@@H](N(Cc2ccc(-c3ccccc3)cc2)C(=O)c2ccc(C)cc2)c2cc(OCCCO)ccc2N1C(=O)c1ccc2ccccc2c1` (stereo partly specified), the composite z-score is -0.328. On the same count and under the same terms, for `COc1ccc(C(O)C2C=CC3C(=O)N(C)C(=O)C3N2Nc2ccc([N+](=O)[O-])cc2[N+](=O)[O-])cc1OCc1ccccc1` (stereo unspecified) the value was 0.892; for `CN1C(=O)C2C=CC(C(O)c3ccc(-c4ccccc4)s3)N(Nc3ccccc3)C2C1=O` (stereo unspecified), 1.15. Same read-out and setting: for `N#Cc1ccc(C(O)C2C=CC3C(=O)NC(=O)C3N2Nc2ccccn2)cc1` (stereo unspecified) the value was 0.468.

The compound `CCCC=C(CCC)[C@@H](NC(=O)c1ccco1)c1ccc(C(=O)OC)cc1` had a composite z-score of 0.939.

For `COc1ccc([Si](C)(C)[C@@H]2[C@@H](CC(=O)N(CCO)Cc3ccccc3)O[C@]3(C(=O)N(Cc4ccc(N5CCC5=O)cc4)c4ccccc43)[C@H]2C)cc1`, the composite z-score is 0.783. Same read-out and setting: as for `Cc1ccc(F)cc1S(=O)(=O)N[C@@H]1CCN(Cc2ccc3[nH]ccc3c2)C1`, the figure is 0.463.

Regarding `C=C(/C(=C/C[C@H](OC(=O)c1ccncc1)c1ccccc1OCCO)c1cc(C(=O)OC)ccc1OC)C(C)C`, the composite z-score came out at 0.737. Still for that read-out and setting: for `CCOC(=O)C1=CC[C@@H](c2ccc(F)cc2)N(S(=O)(=O)c2ccc(C)cc2)[C@H]1c1ccc([N+](=O)[O-])cc1` the value was 1.09. Still for that read-out and setting: for `C=CC[C@@]1(C(=O)N(C)C)N=C(c2ccc(OCCCO)cc2)O[C@@H]1c1ccccc1` the value was 0.148; for `CC(C)C(=C=CC[C@@H](O)c1cccc(OCCO)c1)CCO`, -0.114; for `[N-]=[N+]=NCc1ccccc1C[C@]1(C(=O)N2CCOCC2)N=C(c2ccc(OCCCO)cc2)O[C@H]1c1ccccc1CN=[N+]=[N-]`, 1.14.

`COc1ccc(NN2C(C(O)c3cc(C(F)(F)F)cc(C(F)(F)F)c3)C=CC3C(=O)N(C4CCCCC4)C(=O)C32)cc1` (stereo unspecified) yielded a composite z-score of 1.04. Still for that read-out and setting: for `CC=CC(O)C1C=CC2C(=O)N(C)C(=O)C2N1NC(=O)OC(C)(C)C` (stereo unspecified) the value was 0.0815; for `[N-]=[N+]=NCc1ccccc1[C@@H]1OC(c2ccc(OCCCO)cc2)=N[C@]1(Cc1ccccc1)C(=O)NCc1ccccc1`, 1.08. On the same count and under the same terms, for `COCCOC(=O)N1C(=O)[C@@]2(c3cc(C#CCCO)ccc31)[C@H](C(=O)N1CCc3cc(OC)c(OC)cc3C1)[C@H]1C(=O)O[C@H](c3ccccc3)[C@H](c3ccccc3)N1[C@@H]2c1ccccc1OCCO` the value was 1.13; for `C=CCOC(=O)[C@@H]1[C@H]2C(=O)O[C@H](c3ccccc3)[C@H](c3ccccc3)N2[C@H](c2ccc(OCCOC(=O)[C@H]3C[C@H]4C(=O)NCC(=O)N4[C@H]3c3ccc(O)cc3)cc2)[C@@]12C(=O)Nc1ccc(I)cc12`, 1.16; for `C=CCC(OC(C)=O)[C@@H]1[C@@H](N(Cc2cc3ccccc3o2)C(=O)Cc2ccc(OC)cc2)c2cc(OCCCO)ccc2N1C(=O)Cc1ccc2ccccc2c1` (stereo partly specified), 0.3. Same read-out and setting: as for `C[C@H]1C2[C@H](Cc3ccccc3)NC(=O)[C@]23C(=O)NCC(=O)N2CCC[C@H]2C(=O)NC/C=C\C/C=C/C3[C@@H]2O[C@]12C` (stereo partly specified), the figure is -0.351; as for `COC(=O)C1=CC(CCCO)=CC(C2CC2)N(Cc2cccc(OC(F)(F)F)c2)C=C1C(=O)OC` (stereo unspecified), 0.449; as for `CCCCC(O)C1C=CC2C(=O)NC(=O)C2N1Nc1ccccn1` (stereo unspecified), 0.344.

As for `CCCCC(=C=CC[C@H](O)c1ccc(OCCO)cc1)C[C@H](O)c1ccccn1`, the composite z-score worked out at 0.544. Same read-out and setting: as for `CC(C)CNC(=O)[C@@H]1c2ccccc2C(=O)N(CC23CC4CC(CC(C4)C2)C3)[C@H]1c1ccc(CO)cc1`, the figure is 1.07.

Consider `CCN(CC)c1ccc(N2CC=CC34O[C@@H]5C=CCOC(=O)[C@@H]5[C@H]3C(=O)N(CCCO)[C@@H]4C2=O)cc1` (stereo partly specified), for which the composite z-score was -1.74.
